# Assay results from PubChem BioAssay (EPA / NIEHS).
# The source made the active and inactive calls. The calls were made as follows: active = hit-call score of the fitted dose curve at least 0.9, where 1 is the maximum; inactive = score below 0.9.
# Tests used:
# [1] = read-out: Interferon-gamma inducible Protein 10 (IP10), CXCL10 (gene 3627); assay: BSK_BE3C_IP10: BioMAP Diversity Plus: BE3C Assay for Interferon-gamma inducible Protein 10 (IP10) Biomarker Activity (AID 2283034); conditions: primary human bronchial epithelial cells; actives raise or lower the signal
# In short: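 IP-10 quantified by ELISA serves as the endpoint. Cells: primary human bronchial epithelium, read 24 h after compound addition. Activity is derived by bidirectional fitting with DMSO as negative control.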
# [2] = read-out: Monokine induced gamma interferon (MIG), CXCL9 (gene 4283); assay: BSK_BE3C_MIG: BioMAP Diversity Plus: BE3C Assay for Monokine induced gamma interferon (MIG) Biomarker Activity (AID 2283035); conditions: primary human bronchial epithelial cells; actives raise or lower the signal;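 also: MIG protein measured by ELISA in BE3C cultures after 24 h of dosing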
# In short: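 hu bronchial epithelial 1° cells, 24 h cpd; MIG by ELISA; bidirectional fit, DMSO = baseline.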
# [3] = read-out: Transforming growth factor beta 1 (TGFb1), TGFB1 (gene 7040); assay: BSK_BE3C_TGFb1: BioMAP Diversity Plus: BE3C Assay for Transforming growth factor beta 1 (TGFb1) Biomarker Activity (AID 2283036;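 also: TGF-b1 protein level measured by ELISA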); conditions: primary human bronchial epithelial cells; actives raise or lower the signal
# In short: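 Bronchial epithelial primary cells are treated with test chemical, then TGF-b1 is quantified by ELISA after 24 hours. Values derive from bidirectional fitting against DMSO, with cytotoxicity checked by SRB staining in parallel cultures.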
# [4] = read-out: Plasminogen activator inhibitor-1 (PAI1), SERPINE1 (gene 5054); assay: BSK_BE3C_PAI1: BioMAP Diversity Plus: BE3C Assay for Plasminogen activator inhibitor-1 (PAI1) Biomarker Activity (AID 2283037); conditions: primary human bronchial epithelial cells; actives raise or lower the signal
# In short: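 Values derive from bidirectional fitting against DMSO baseline of PAI-1 levels, measured by ELISA in human bronchial epithelial cells 24 h after compound addition.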
# [5] = read-out: urokinase plasminogen activator (uPA), PLAU (gene 5328); assay: BSK_BE3C_uPA: BioMAP Diversity Plus: BE3C Assay for urokinase plasminogen activator (uPA) Biomarker Activity (AID 2283038); conditions: primary human bronchial epithelial cells; actives raise or lower the signal;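 also: uPA protein level quantified by ELISA in cell cultures; uPA read one day after compound addition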
# In short: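 Measured by ELISA: uPA from human primary bronchial epithelial cells 24 h after chemical treatment. Values derive from bidirectional curve fitting with DMSO serving as negative control. Total protein by SRB staining in parallel wells flagged overt cytotoxicity.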
# [6] = read-out: Urokinase-type plasminogen activator receptor (uPAR), PLAUR (gene 5329); assay: BSK_BE3C_uPAR: BioMAP Diversity Plus: BE3C Assay for Urokinase-type plasminogen activator receptor (uPAR) Biomarker Activity (AID 2283039); conditions: primary human bronchial epithelial cells; actives raise or lower the signal;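 also: uPAR protein level measured by ELISA on the cells; cells exposed to compound for one day before measurement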
# In short: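 Steps: dose human primary bronchial epithelial cells, incubate 24 h, measure uPAR by ELISA, then fit gain- or loss-of-signal response bidirectionally relative to DMSO.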
# [7] = read-out: Interleukin-6 (IL6), IL6 (gene 3569); assay: BSK_CASM3C_IL6: BioMAP Diversity Plus: CASM3C Assay for Interleukin-6 (IL6) Biomarker Activity for (AID 2283040); conditions: primary human coronary artery smooth muscle cells; actives raise or lower the signal
# [8] = read-out: Tissue plasminogen activator (tPA), PLAT (gene 5327); assay: BSK_BE3C_tPA: BioMAP Diversity Plus: BE3C Assay for Tissue plasminogen activator (tPA) Biomarker Activity (AID 2283041); conditions: primary human bronchial epithelial cells; actives raise or lower the signal;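 also: tPA level quantified by ELISA one day after compound addition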
# In short: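 Gain- or loss-of-signal in tPA, measured by ELISA, derived by bidirectional fitting against DMSO. Cells: human primary bronchial epithelial; read at 24 h after chemical dosing.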
# [9] = read-out: Interleukin-8 (IL8), CXCL8 (gene 3576); assay: BSK_CASM3C_IL8: BioMAP Diversity Plus: CASM3C Assay for Interleukin-8 (IL8) Biomarker Activity (AID 2283042); conditions: primary human coronary artery smooth muscle cells; actives raise or lower the signal;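 also: IL-8 protein level quantified by ELISA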
# [10] = read-out: Human Leukocyte Antigen - DR isotype (HLADR), HLA-DRA (gene 3122); assay: BSK_CASM3C_HLADR: BioMAP Diversity Plus: CASM3C Assay for Human Leukocyte Antigen - DR isotype (HLADR) Biomarker Activity (AID 2283043); conditions: primary human coronary artery smooth muscle cells; actives raise or lower the signal;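 also: cell-surface HLA-DR protein level quantified by ELISA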
# [11] = read-out: Macrophage colony-stimulating factor (MCSF), CSF1 (gene 1435); assay: BSK_CASM3C_MCSF: BioMAP Diversity Plus: CASM3C Assay for Macrophage colony-stimulating factor (MCSF) Biomarker Activity (AID 2283044); conditions: primary human coronary artery smooth muscle cells; actives raise or lower the signal;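 also: M-CSF protein amount quantified by ELISA after 24 h exposure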
# [12] = read-out: Low-density lipoprotein receptor (LDLR), LDLR (gene 3949); assay: BSK_CASM3C_LDLR: BioMAP Diversity Plus: CASM3C Assay for Low-density lipoprotein receptor (LDLR) Biomarker Activity (AID 2283045); conditions: primary human coronary artery smooth muscle cells; actives raise or lower the signal;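 also: LDLR protein level on the cell surface quantified by ELISA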
# [13] = read-out: Monocyte Chemoattractant Protein-1 (MCP1), CCL2 (gene 6347); assay: BSK_CASM3C_MCP1: BioMAP Diversity Plus: CASM3C Assay for Monocyte Chemoattractant Protein-1 (MCP1) Biomarker Activity (AID 2283046); conditions: primary human coronary artery smooth muscle cells; actives raise or lower the signal;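 also: MCP-1 level quantified by ELISA 24 h after dosing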
# [14] = BSK_CASM3C_Proliferation: Cell Proliferation Assessment in the BioMAP Diversity Plus: CASM3C Assay (AID 2283047); conditions: primary human coronary artery smooth muscle cells;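 also: sulforhodamine B total protein stain as relative cell number at 560 nm; sub-confluent cells exposed 48 h before staining; fitted both ways against DMSO so gain or loss of cell number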
# [15] = read-out: Monokine induced gamma interferon (MIG), CXCL9 (gene 4283); assay: BSK_CASM3C_MIG: BioMAP Diversity Plus: CASM3C Assay for Monokine induced gamma interferon (MIG) Biomarker Activity (AID 2283048); conditions: primary human coronary artery smooth muscle cells; actives raise or lower the signal;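 also: MIG protein level measured by ELISA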
# [16] = read-out: serum amyloid A (SAA), SAA1 (gene 6288); assay: BSK_CASM3C_SAA: BioMAP Diversity Plus: CASM3C Assay for serum amyloid A (SAA) Biomarker Activity (AID 2283049); conditions: primary human coronary artery smooth muscle cells; actives raise or lower the signal;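 also: SAA protein level quantified by ELISA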
# [17] = BSK_CASM3C_SRB: Viability Assessment in the BioMAP Diversity Plus: CASM3C Assay (AID 2283050); conditions: primary human coronary artery smooth muscle cells;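 also: total protein by SRB staining as cytotoxicity measure in parallel cultures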
# [18] = read-out: Thrombomodulin, THBD (gene 7056); assay: BSK_CASM3C_Thrombomodulin: BioMAP Diversity Plus: CASM3C Assay for Thrombomodulin Biomarker Activity (AID 2283051); conditions: primary human coronary artery smooth muscle cells; actives raise or lower the signal;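 also: thrombomodulin protein level measured by ELISA 24 h after dosing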
# [19] = read-out: Tissue Factor, F3 (gene 2152); assay: BSK_CASM3C_TissueFactor: BioMAP Diversity Plus: CASM3C Assay for Tissue Factor Biomarker Activity (AID 2283052); conditions: primary human coronary artery smooth muscle cells; actives raise or lower the signal;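 also: cell surface tissue factor protein level read by ELISA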
# [20] = read-out: Interferon-gamma inducible Protein 10 (IP10), CXCL10 (gene 3627); assay: BSK_hDFCGF_IP10: BioMAP Diversity Plus: hDFCGF Assay for Interferon-gamma inducible Protein 10 (IP10) Biomarker Activity (AID 2283053); conditions: primary human foreskin fibroblasts; actives raise or lower the signal
# In short: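 Cells: human dermal foreskin fibroblasts. Exposure: 24 h post-dosing. Detection: IP-10 ELISA, with values expressed against DMSO controls and fitted in both directions.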
compound,measurement,setting,value
CCNc1nc(Cl)nc(NC(C)(C)C)n1,outcome,[1],inactive
same,outcome,[2],inactive
same,outcome,[3],inactive
same,outcome,[4],inactive
same,outcome,[5],inactive
same,outcome,[6],inactive
same,outcome,[7],inactive
same,outcome,[8],inactive
same,outcome,[9],inactive
same,outcome,[10],inactive
same,outcome,[11],inactive
same,outcome,[12],inactive
same,outcome,[13],inactive
same,AC50,[14],4.52 µM (active)
same,outcome,[15],inactive
same,outcome,[16],inactive
same,outcome,[17],inactive
same,outcome,[18],inactive
same,outcome,[19],inactive
same,outcome,[20],inactive
CCOP(=S)(OCC)SCSCC,outcome,[1],inactive
same,outcome,[2],inactive
same,outcome,[3],inactive
same,outcome,[4],inactive
same,outcome,[5],inactive
same,outcome,[6],inactive
same,outcome,[7],inactive
same,outcome,[8],inactive
same,outcome,[9],inactive
same,outcome,[10],inactive
same,outcome,[11],inactive
same,outcome,[12],inactive
same,outcome,[13],inactive
same,outcome,[14],inactive
same,outcome,[15],inactive
same,outcome,[16],inactive
same,outcome,[17],inactive
same,outcome,[18],inactive
same,outcome,[19],inactive
same,outcome,[20],inactive
CCOC(=O)c1ccccc1C(=O)OCC,outcome,[1],inactive
same,outcome,[2],inactive
same,outcome,[3],inactive
same,outcome,[4],inactive
same,outcome,[5],inactive
same,outcome,[6],inactive
same,outcome,[7],inactive
same,outcome,[8],inactive
same,outcome,[9],inactive
same,outcome,[10],inactive
same,outcome,[11],inactive
same,outcome,[12],inactive
same,outcome,[13],inactive
same,outcome,[14],inactive
same,outcome,[15],inactive
same,outcome,[16],inactive
same,outcome,[17],inactive
same,outcome,[18],inactive
same,outcome,[19],inactive
same,outcome,[20],inactive
CN(C)C(=O)Cl,outcome,[1],inactive
same,outcome,[2],inactive
same,outcome,[3],inactive
same,outcome,[4],inactive
same,outcome,[5],inactive
same,outcome,[6],inactive
same,outcome,[7],inactive
same,outcome,[8],inactive
same,outcome,[9],inactive
same,outcome,[10],inactive
same,outcome,[11],inactive
same,outcome,[12],inactive
same,outcome,[13],inactive
same,outcome,[14],inactive
same,outcome,[15],inactive
same,outcome,[16],inactive
same,outcome,[17],inactive
same,outcome,[18],inactive
same,outcome,[19],inactive
same,outcome,[20],inactive
CC(C)(C)c1ccc(O)cc1,outcome,[1],inactive
same,outcome,[2],inactive
same,outcome,[3],inactive
same,outcome,[4],inactive
same,outcome,[5],inactive
same,outcome,[6],inactive
same,outcome,[7],inactive
same,outcome,[8],inactive
same,outcome,[9],inactive
same,outcome,[10],inactive
same,outcome,[11],inactive
same,outcome,[12],inactive
same,outcome,[13],inactive
same,outcome,[14],inactive
same,outcome,[15],inactive
same,outcome,[16],inactive
same,outcome,[17],inactive
same,outcome,[18],inactive
same,outcome,[19],inactive
same,outcome,[20],inactive
O=C(O)C1C(C(=O)O)C2(Cl)C(Cl)=C(Cl)C1(Cl)C2(Cl)Cl (stereo not given),outcome,[1],inactive
same,outcome,[2],inactive
same,outcome,[3],inactive
same,outcome,[4],inactive
same,outcome,[5],inactive
same,outcome,[6],inactive
same,outcome,[7],inactive
same,outcome,[8],inactive
same,outcome,[9],inactive
same,outcome,[10],inactive
same,outcome,[11],inactive
same,outcome,[12],inactive
same,outcome,[13],inactive
same,outcome,[14],inactive
same,outcome,[15],inactive
same,outcome,[16],inactive
same,outcome,[17],inactive
same,outcome,[18],inactive
same,outcome,[19],inactive
same,outcome,[20],inactive
CCN(CC)c1ccccc1,outcome,[1],inactive
same,outcome,[2],inactive
same,outcome,[3],inactive
same,outcome,[4],inactive
same,outcome,[5],inactive
same,outcome,[6],inactive
same,outcome,[7],inactive
same,outcome,[8],inactive
same,outcome,[9],inactive
same,outcome,[10],inactive
same,outcome,[11],inactive
same,outcome,[12],inactive
same,outcome,[13],inactive
same,outcome,[14],inactive
same,outcome,[15],inactive
same,outcome,[16],inactive
same,outcome,[17],inactive
same,outcome,[18],inactive
same,outcome,[19],inactive
same,outcome,[20],inactive
